Drawing on PubChem BioAssay (NCI), this text covers growth for 34 molecules.

Structures are written as SMILES. Compounds without any hit were thinned out: in the full panel of roughly 83,000, 20% have a hit.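 48-hour exposure, single concentration, 96-well plates; percent growth endpoint where 0 means no net growth. Active: below 10.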 Values without a mark were called inactive. Calls of active or inactive are those of the source.

The assay relates to 786-0 renal. The experiment in a line: NCI-60 one-dose screen, 48 h (100 = growth as untreated, 0 = no growth, -100 = all killed). As to conditions: 10 µM unless noted.
As for `CCCSc1nc(Nc2ccc(S(N)(=O)=O)cc2)c(C#N)c(-c2ccc(Cl)cc2)n1`, the growth was -69.7% (active).
On to `CCCCSc1nc(Nc2ccc(S(N)(=O)=O)cc2)c(C#N)c(-c2ccc(Cl)cc2)n1`, for which the growth is 23%.
For `Cn1cc(-c2cc3nc(-c4cn(C)c5ncccc45)cc(N)n3n2)c2ccccc21`, the growth was -52.9% (active).
For `Cc1ccc(C2=NN(c3nc(-c4cc5ccccc5oc4=O)cs3)C(c3ccc(C)cc3)C2)cc1` (centres undefined), the growth was 110%.
Then `Cc1ccc2c(c1)nc(-c1ccccc1)n2CC(=O)N=Nc1c(O)[nH]c2ccc(Br)cc12`, with -88.1% (active); and `O=C(Cn1nc(-c2ccccc2)ccc1=O)N/N=C/c1ccc(N2CCOCC2)cc1`, with 97.7%; and `O=C(NN1C(=O)/C(=C/C=C/c2ccc([N+](=O)[O-])o2)SC1=S)c1ccc(Cl)cc1`, with -82.3% (active).
Then `CCCCSc1nc(Nc2ccc(S(N)(=O)=O)cc2)c(C#N)c(-c2cc(OC)c(OC)c(OC)c2)n1`, with 57.1%; and `COc1cc2c3c(n(CCCN4CCC[C@@H]4CO)c(=O)c2cc1OC)-c1cc2c(cc1C3=O)OCO2`, with -86.3% (active).
In the case of `Cn1cc(-c2cc(N)n3nc(-c4cn(C)c5ncc(Br)cc45)cc3n2)c2cc(Br)cnc21` it was -40.8% (active); in that of `Cn1cc(-c2cc(N)n3nc(-c4c[nH]c5ccccc45)cc3n2)c2cccnc21`, -81.3% (active); in that of `CN(C)c1nc(NCCNS(=O)(=O)c2ccc(C3=Nc4c(N)nc(N)nc4NC(c4ccccc4)C3)cc2)nc(Nc2ccc(F)cc2)n1` (centres undefined), 29.7%.
Regarding `COc1ccc(-c2ccc(SCC(=O)NCCc3ccc(S(N)(=O)=O)cc3)nn2)cc1`, the growth is 85.8%.
For `O=C(CCN1C(=O)/C(=C/c2ccc(F)cc2)SC1=S)N1CCOCC1`, the growth is 67.1%.
Then `Cc1cc2nc3c4ccccc4n(CC4=NCCN4)c3nc2cc1C`, with -97% (active); and `Cc1ccc(C(=O)NN2C(=O)/C(=C/C=C/c3ccc([N+](=O)[O-])o3)SC2=S)cc1`, with -86% (active); and `Cc1cc2nc3c([nH]c2cc1C)c1ccc(=O)cc1n3CCN(C)C`, with 49.1%.
Then `N/C(=N\c1nc2ccccc2s1)NC(=O)Nc1c(Cl)cccc1Cl`, with 52.5%; and `Brc1ccc(-c2n(Cc3ccc4ccccc4c3)c(-c3ccccc3)c(-c3ccccc3)[n+]2Cc2ccc3ccccc3c2)cc1`, with -79.3% (active).
Regarding `C=C1CC[C@@H]2[C@]3(C)COC(c4cn[nH]c4-c4ccc(Br)cc4)O[C@@H]3CC[C@@]2(C)[C@@H]1C/C=C1/C(=O)OCC1O` (some centres undefined), the growth was -95.5% (active).
As for `COc1ccc(-c2nc3cc(C)ccc3n2CC(=O)N=Nc2c(O)[nH]c3ccc(Br)cc23)cc1`, the growth was 25.6%.
Take `CC12CC[C@@H]3[C@]4(C)COC(c5cn[nH]c5-c5cccc(Br)c5)O[C@@H]4CC[C@@]3(C)[C@@H]1CC(C1=CCOC1=O)O2` (some centres undefined): the growth is 53.1%.
As to `COc1c(F)ccc(C(=O)Nc2ccc3nc(NC(=O)C4CCCN(S(=O)(=O)c5ccc(C#N)cc5)C4)sc3c2)c1F` (centres undefined), the growth is 75.5%.
In the case of `COc1ccc2c(c1)c(-c1cc3nc(-c4cn(C)c5ncccc45)cc(N)n3n1)cn2C` it was -92% (active); in that of `CC(=O)c1cc(C(=O)c2ccccc2)n2c1ccc1ccccc12`, 98.7%.
Regarding `COc1ccc2[nH]c(=O)c(CSc3nccc(-c4ccc(OC)c(OC)c4)n3)cc2c1`, the growth is 30.4%.
As for `COc1ccc(NC(=O)Cn2c3c(sc2=O)[C@H]2[C@@H](O)[C@@H](O)[C@H](O)[C@@H]2CS3)cc1`, the growth is 104%.
Then `C=C1CCC2C3(C)COC(c4cccs4)OC3CCC2(C)C1CC(Sc1ccccc1)C1=CCOC1=O` (centres undefined), with 91.9%; and `CC1CN(c2oc(-c3ccc([N+](=O)[O-])cc3)nc2C#N)CC(C)O1` (centres undefined), with 104%; and `Cc1occc1C(=O)NN1C(=O)/C(=C/C=C/c2ccc([N+](=O)[O-])o2)SC1=S`, with -69.7% (active).
Consider `N=C1N=C(SCc2nc3ccccc3[nH]2)NC(=O)/C1=C/c1ccc(Cl)cc1`, for which the growth is 118%.
Take `O=C(NN1C(=O)/C(=C/C=C/c2ccc([N+](=O)[O-])o2)SC1=S)c1ccccc1O`: the growth is -89.5% (active).
Regarding `COc1ccc(-c2nc3cc(C)ccc3n2CC(=O)N=Nc2c(O)[nH]c3ccc(Cl)cc23)cc1`, the growth is 11%.
In the case of `COC1=C[C@]23CCC(=O)N2CCc2cc4c(cc2[C@@H]3[C@@H]1OC(=O)[C@H](C)O)OCO4` it was 22.7%.
